Screens: PubChem, National Center for Advancing Translational Sciences (NCATS)
Rows were chosen to be rich in hits. Some 2.9% of all compounds tested hit in one or more screens of this group.
p53null 32C tox = selectivity test: cytotoxicity in p53 null cells, permissive temperature; actives 0.62% (n = 55,000); H1299-neo p53 null cells, ATP luminescence, 24 h, 32C; Potency, µM (titrated, usually from 46.1 µM), usual class: cytotoxic; AID 903; note: nearly all actives have a fitted effect of over 55% in size
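Overnight 37C seeding (600 cells/well) of H1299-neo preceded a 24 hr, 32C exposure to compounds up to 46 uM. ATP levels, read by luminescence after 20 min at RT, indicated surviving cells.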
FH mod = Identification of activators of human fumarate hydratase by quantitative high-throughput screening | Fumarate hydratase, mitochondrial (Homo sapiens), P07954 | FH coupled MDH/diaphorase resazurin fluorescence, 15 min | Potency, µM (highest dose often 79.9 µM), most hits filed as inhibitors | actives 0.22% (n = 54,000); note: the screen sought activators but most active calls are inhibition curves; nearly all actives have a fitted effect of over 45% in size
Target sequence (P07954 whole entry, looked up): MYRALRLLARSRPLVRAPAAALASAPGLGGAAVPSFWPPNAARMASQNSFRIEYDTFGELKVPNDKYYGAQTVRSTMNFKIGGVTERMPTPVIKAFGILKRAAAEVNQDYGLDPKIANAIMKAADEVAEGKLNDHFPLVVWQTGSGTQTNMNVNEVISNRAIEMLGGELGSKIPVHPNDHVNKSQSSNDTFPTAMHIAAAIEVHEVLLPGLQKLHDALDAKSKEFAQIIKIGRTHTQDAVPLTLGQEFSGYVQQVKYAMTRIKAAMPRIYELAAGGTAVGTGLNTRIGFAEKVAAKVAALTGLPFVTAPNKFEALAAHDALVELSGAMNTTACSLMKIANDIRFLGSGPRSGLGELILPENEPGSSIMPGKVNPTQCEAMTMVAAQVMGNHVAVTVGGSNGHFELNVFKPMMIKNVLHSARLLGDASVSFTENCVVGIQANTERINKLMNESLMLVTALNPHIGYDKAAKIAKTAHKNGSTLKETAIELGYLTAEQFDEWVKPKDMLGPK
GPR32 ag = agonists of human resolvin D1 receptor DRV1 (GPR32); O75388; CHO-K1 GPR32 beta-arrestin PathHunter luminescence, 90 min; zero percent set by DMSO-only wells; activation, % at 76.9 µM; actives 2.5% (n = 48,000); AID 1346428;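 active = activation of at least 60% and not above a set upper limit, about 1 call in 100 departs from these limits; inconclusive = activation of 40% to 60%, or above that upper limit; inactive = activation under 40%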
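Luminescent readout of beta-Gal complementation quantifies ligand-induced beta-arrestin association with GPR32 in CHO-K1 cells; 90 min compound incubation at 37 °C, detection 1 h at room temperature.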
p53null 39C tox = kills p53 null cells at the nonpermissive temperature | H1299 p53-null (neo) cells, 39C, ATPlite viability, 24 h | Potency, µM (highest dose often 46.1 µM), hits mostly cytotoxic | actives 0.97% (n = 55,000); note: nearly all actives have a fitted effect of over 50% in size
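Following overnight plating at 37C (600 cells/well), H1299-neo or H1299-p53A138V cells are dosed up to 46 uM. Incubation lasts 24 hr at 39C before ATP detection.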
A number is an active result; – = inactive; ? = inconclusive; · = not tested or not shown; ! = a repeat was not active. Unless noted, calls come from the whole dose curve; as a rule, active = well fitted curve in the direction sought with a large enough effect; inconclusive = small, poorly fitted or top-dose-only effect, or another doubt; inactive = no such curve, though single readings can be large; an effect the other way counts as inactive or inconclusive.

SMILES | p53null 32C tox | FH mod | GPR32 ag | p53null 39C tox
CC1=C2C(=O)O[C@@H](c3ccoc3)[C@]2(C)CCC1 | · | – | · | ·
O=S(=O)(NCc1cccc2ccccc12)c1cc(Cl)c(Oc2cccc(N3CCNCC3)c2)s1 | · | – | · | ·
COc1ccc(C2=N[C@@H](c3ccc(Cl)cc3)[C@@H](c3ccc(Cl)cc3)N2C(=O)N2CCNC(=O)C2)c(OC(C)C)c1 | · | – | · | ·
CC1=CC2/C=C(\C)CCC3OC(C)(C)OC3CCC(=O)C23C(=O)NC(CC(C)C)C3C1C (stereo unspecified) | · | – | · | ·
CCOc1c(Cl)cc(CNc2ccc3[nH]c(=O)[nH]c3c2)cc1OC | – | – | 85.3 | –
Cn1cc(-c2cc3n(n2)CCC(=O)N3CCCC(=O)Nc2ccccc2F)c2ccccc21 | – | – | – | –
COc1ccc(S(=O)(=O)N2CCC(n3c(C)nc4cccnc43)CC2)cc1Cl | – | · | 70.1 | –
CCc1cccc(C)c1Nc1c(-c2cccc(O)c2)nc2cnccn12 | – | ? | ? | –
Cc1ccccc1Cn1nc(C)c(NC(=O)c2cc(CC(C)C)on2)c1C | – | · | 64 | –
CCCn1ccc2c(OCC(=O)NCc3ccccc3Cl)cccc2c1=O | – | – | 68.8 | –
O=C(NCCc1csc(-c2ccc(F)cc2)n1)c1ccco1 | – | – | 109.1 | –
COc1ccc(-c2cn3cccnc3n2)cc1NC(=O)Nc1cc(C)ccc1C | ? | – | – | 16µM
Cc1nc2cc(C(=O)NCc3ccccn3)nn2c(C)c1Cc1cccc(Cl)c1 | · | – | · | ·
O=C(/C=C/c1nc2ccccc2[nH]1)c1c(-c2ccccc2)c2cc(Cl)ccc2[nH]c1=O | · | – | · | ·
Cc1ccc(S(=O)(=O)Nc2cc3c(C(=O)OCc4ccccc4)c(C)oc3c3ccccc23)c(C)c1 | – | · | – | –
CCCCN(CC)CCNC(=O)c1cc2c(-c3ccc(Cl)cc3)nn(C)c2s1 | ? | – | – | 16µM
CN[C@H]1CCN(C(=O)c2ccc(Nc3ncc(F)c(-c4cnc(C)n4C(C)C)n3)cc2)C1 | · | – | · | ·
CCN(CC)CCNC(=O)c1c(C)[nH]c(/C=C2\C(=O)Nc3ccc(F)cc32)c1C | · | 13µM! | – | ·
CCOC(=O)c1c(C)[nH]c(C)c1S(=O)(=O)N1CCC(C(=O)N2CCN(c3ccc(Cl)cc3)CC2)CC1 | – | – | – | –
O=C1CCCC2=C1C(c1ccncc1Br)N=C(Nc1nc3ccccc3o1)N2 (stereo unspecified) | · | – | · | ·
CC(C)(C)c1ccc(O)c(O)c1 | · | 40µM | ? | ·
CCS(=O)(=O)c1ncc(Cl)c(C(=O)Nc2ccccc2)n1 | – | – | – | 20µM
O=C(Nc1noc2ccccc12)c1c(F)cccc1F | ? | – | – | 10µM
CCCOc1cccc(C(=O)Nc2ccc(-c3nc4ccccc4o3)cc2)c1 | – | – | 107.7 | –
CCn1ccc2c(OCC(=O)NCc3ccccc3)cccc2c1=O | – | – | – | –
SMILES | p53null 32C tox | FH mod | GPR32 ag | p53null 39C tox
C/C=C1/[C@H](O[C@@H]2O[C@H](CO)[C@@H](O)[C@H](O)[C@H]2O)OC=C(C(=O)OC)[C@H]1CC(=O)O[C@@H]1O[C@H](CO)[C@@H](O)[C@H](O)[C@H]1O | · | – | · | ·
Cc1ccc(C)c(NC(=O)CS(=O)(=O)c2cn(C)c3ccccc23)c1 | – | · | · | –
CCOC(=O)c1c(C)oc2c(Cl)cc(NS(=O)(=O)c3ccc(Cl)c(C)c3)cc12 | – | ? | – | 5µM
CCOC(=O)c1c(C)[nH]c(C)c1S(=O)(=O)N1CCN(c2ccc(Cl)cc2)CC1 | – | – | 68 | –
NC(=O)[C@H](O[C@@H]1O[C@H](CO)[C@@H](O)[C@H](O)[C@H]1O)c1ccccc1 | · | – | · | ·
Cc1cc(F)ccc1S(=O)(=O)Nc1cc2c(C(=O)O)c(C)oc2c2ccccc12 | – | 15.8µM | – | –
C[n+]1ccc(-c2c3nc(c(-c4cc[n+](C)cc4)c4ccc([nH]4)c(-c4cc[n+](C)cc4)c4nc(c(-c5cc[n+](C)cc5)c5ccc2[nH]5)C=C4)C=C3)cc1 | · | – | · | ·
CCSc1nn(CC(=O)Nc2cccc(CC)c2)c(N)c1S(=O)(=O)c1ccccc1 | – | ? | 93.6 | –
Cc1cccc(CNC(=O)CCCN2C(=O)CCn3nc(-c4cn(C)c5ccccc45)cc32)c1 | – | – | – | ?
Cc1ccc(CNCc2c(C(=O)O)n(Cc3ccc(C)cc3)c3cc(C)ccc23)cc1 | – | ? | 98 | ?
N#Cc1ccc(-c2cnc3[nH]cc(NC(=O)c4cccnc4)c3c2)cc1 | · | – | · | ·
Cc1nn(C(=O)c2ccccc2)c(C)c1Sc1ccc(Cl)cc1 | – | ? | 107 | –
O=C(Cn1nnnc1-c1ccccc1F)Nc1ccc(OC(F)(F)F)cc1 | – | – | 75 | –
CCOc1cc(OCC)cc(C(=O)Nc2cccc(-c3nc4ccccc4[nH]3)c2)c1 | ? | – | – | ?
CCCCN(CC)CCCNC(=O)C1CCN(c2nc3ccc(CC)cc3s2)CC1 | ? | – | – | 12.6µM
O=C(O)c1cc(-c2ccc(C(F)(F)F)cc2)nc2n[nH]c(-c3ccccc3)c12 | ? | – | – | 15.8µM
CC(=O)c1ccc(S(=O)(=O)Nc2cccc(-c3ccc(N4CCCCC4)nn3)c2)cc1 | 10µM | · | – | 7.94µM
Cc1cc(C)cc(-n2nnc(-c3nsc(NC(=O)c4ccccc4Cl)n3)c2C)c1 | – | – | ? | –
CCOC(=O)c1ccnc(CNCC(=O)N(CC)CCN(C)C)c1 | · | – | · | ·
COc1ccccc1NC(CC(=O)c1ccccc1)C(=O)OCC(=O)c1ccc(C)c(C)c1 (stereo unspecified) | 17.8µM | · | · | ·
COc1ccc(S(=O)(=O)Nc2cccc(-c3ccc(N4CCC(C)CC4)nn3)c2)cc1OC | 3.2µM | · | – | 7.9µM
CCn1c2ccccc2c2cc(Nc3ccnc(NCCCN4CCOCC4)n3)ccc21 | · | – | · | ·
COc1ccc(-c2cc(C(=O)Nc3c(C)nn(Cc4ccccc4C)c3C)no2)cc1 | – | · | – | –
COc1ccc(N=c2scc(-c3ccc(OC)cc3)n2CCO)cc1 | – | · | · | –
COCCn1ccc2c(OCC(=O)Nc3cccc(OC)c3)cccc2c1=O | – | – | 72.7 | –
SMILES | p53null 32C tox | FH mod | GPR32 ag | p53null 39C tox
Cc1ccc(-c2c(C)n3c4c(=O)n(C)c(=O)n(C)c4nc3n2CCO)cc1 | – | – | ? | –
CCOc1ccc(CC(=O)NCCc2csc(-c3ccc(Cl)cc3)n2)cc1 | – | – | 87.7 | –
CSc1cccc(-n2nnc(-c3nsc(NC(=O)c4cccs4)n3)c2C)c1 | – | – | – | ?
CCc1nc(C(N)=O)c(Nc2ccc(N3CCC(N4CCN(C)CC4)CC3)c(OC)c2)nc1NC1CCOCC1 | · | – | · | ·
CCOCc1nc2c(N)nc3ccccc3c2n1CC(C)(C)O | · | – | · | ·
Cc1ccc(Nc2nc(-c3ccccc3)nc3ccccc23)cc1 | ? | ? | ? | –
O=C(NOCCO)c1ccc2cncn2c1Nc1ccc(I)cc1F | · | – | · | ·
